# aSyn 5UTR act = Activators via SNCA 5'UTR binding, MLPCN; alpha-synuclein 5'UTR reporter, activators screen; 300,000 tested, 7.1% active; activity score, % (tested at 7.5 µM), hits read low; in the data active means activity score below about -60%
# Starred values were filed as active, the others as inactive. Only a sample is shown.
SMILES,aSyn 5UTR act
C[n+]1c2n(c3ccccc31)N=C(c1ccccc1)CS2,-67.9*
O=C1NC(=O)/C(=C\c2ccc(O)cc2O)S1,-77.4*
Cc1ccc(NNc2c(C)nc3ccccc3nc2=O)cc1,-111.8*
O=C(c1cc(-c2cccs2)on1)N1CCOCC1,-169.3*
CN1C(=O)S/C(=C\c2ccc(-n3cncn3)cc2)C1=O,-93.2*
O=C(CSc1nc2ccccc2o1)NCc1ccc2c(c1)OCO2,-79.1*
Cc1cccc(C)c1OCC(=O)Nc1cccc(-c2nnc(-c3ccccc3)o2)c1,-90.9*
c1ccc(-c2cc(-c3ccccc3)on2)cc1,-152.5*
Cc1c(/C(O)=C2/C(=O)C(=O)N(Cc3cccnc3)C2c2cccs2)cnn1-c1ccccc1 (centres undefined),-152.3*
COc1ccc(/C=C/C(=O)O/N=C(\N)c2ccccc2)cc1OC,-138.4*
Cc1[nH]c2ccccc2c1C(=O)/C=C/c1ccccc1,-98.2*
CCCCCC(=O)Nc1nc2ccccc2[nH]1,-176.5*
CCCCCCC(=O)Nc1ccc(Cl)cn1,-88.0*
COc1ccc(C(=O)O/N=C(\N)c2ccc(OC)c(OC)c2)cc1,-139.0*
Cc1ccc2nc3sc(C(=O)NCc4ccco4)c(N)c3cc2c1,-126.5*
CCCCCCn1c2c(c(=N)c3c1CCC3)CCC2,67.3
COc1ccc2[nH]c(C(=O)NCCc3ccccc3)cc2c1,-92.0*
O=C(NC(=O)c1ccccc1)NC1(C(F)(F)F)OCCO1,-113.1*
Cc1cc(C)c(-c2csc(NC(=O)/C=C/c3cccs3)n2)c(C)c1,38.4
CCCCC(=O)Nc1sc2c(c1C(N)=O)CCC2,-85.2*
O=C(Nc1ccccc1F)c1ccc2nc(N3C(=O)CCC3=O)sc2c1,-117.2*
Cc1cccc(/C=C2\Oc3cc(OS(C)(=O)=O)ccc3C2=O)c1,-63.8*
COc1ccccc1OCc1cc(C(=O)N2CC3C[C@@H]4CC2C[C@H](C3)C4)no1,-119.9*
CC1CCN(Cc2c(C(=O)N/N=C/c3cc(Br)ccc3O)nnn2-c2nonc2N)CC1,77.1
COc1ccc2c(c1)O/C(=C\c1ccco1)C2=O,-119.5*
SMILES,aSyn 5UTR act
CC(=O)Nc1cccc(C(=O)OCC(=O)N2CCC(c3ccccc3)=N2)c1,-88.6*
Cc1sc(NC(=O)CCCC(=O)O)c(C(N)=O)c1-c1ccccc1,51.8
CC(C)COc1ccc(C(=O)Nc2sc3c(c2C(=O)O)CC(C)(C)OC3)cc1,62.6
Cc1ccc(CC2CC(=O)N(Cc3ccco3)C2=O)cc1 (centres undefined),-128.5*
CCCn1c(O)c(C=Nc2ccccc2)sc1=S,-86.1*
COCCn1c(C)cc(/C=C2/SC(=O)N(C(C)C(=O)OC)C2=O)c1C (centres undefined),-153.5*
O=C(/C=C/c1ccco1)Nc1ccc2c(c1)OCO2,-187.7*
COc1ccc(NCc2ccc(OC)c(OC)c2)cc1,-105.0*
COCCn1c(/C=C/c2ccccc2)nc2ccccc21,-156.2*
COc1cc(C(=O)N/N=C(\c2ccccc2)c2ccccn2)cc(OC)c1OC,81.3
COc1ccc(CC(=O)NCc2ccccc2)cc1,-154.2*
CC(=O)Nc1cccc(C(=O)NCCc2ccco2)c1,-75.7*
c1ccc2sc(Nc3nc4cc5c(cc4s3)OCO5)nc2c1,-264.1*
CCn1c(O)c(C=Nc2ccccc2)sc1=O,-101.3*
Cc1cccc(COc2ccc(/C=N/NC(=O)c3nnn(-c4nonc4N)c3CN3CCCCC3)cc2)c1,-100.8*
CC1(C)CC(/C=C/c2ccccc2)=Nc2ccccc2N1,-154.5*
O=C1c2cccc3c(N4CCCCC4)ccc(c23)C(=O)N1c1cccc(O)c1,-77.6*
COc1ccc(NC(=O)c2cc(C)no2)cc1,-65.1*
CC(C)CC(=O)NC(c1cccs1)c1ccc2cccnc2c1O (centres undefined),74.0
O=c1/c(=C/c2ccccn2)sc2nc3ccccc3n12,-173.8*
CCn1c(C)cc(/C=C2/SC(=O)N(C(C)C(=O)OC)C2=O)c1C (centres undefined),-156.1*
Cc1ccc(NC(=O)c2ccc3c(c2)NC(=O)CS3)nc1,-92.6*
Cc1ccc(COc2ccc(Br)cc2/C=N/O)cc1,-155.8*
CN(C)c1ccc(N=Cc2nc(-c3ccccc3)oc2O)cc1,-94.9*
CC1CCc2c(sc3ncn(CCO)c(=O)c23)C1 (centres undefined),-115.9*
SMILES,aSyn 5UTR act
Cc1ccc2nc(-c3cccc(NC(=O)c4ccco4)c3)[nH]c2c1,-121.2*
c1ccc2c(c1)Nc1cc3ccccc3cc1S2,-135.0*
O=C(Nc1ccc2nn(-c3ccccc3)nc2c1)c1ccco1,-255.4*
Cc1cc(N/C=C/C(=O)c2cccs2)ccc1F,-249.7*
O=C(Nc1ccccc1)Nc1nc(-c2ccccc2)cs1,-87.5*
CN(C)S(=O)(=O)c1cccc(C(=O)Nc2ccc(Cl)cn2)c1,-116.2*
Cc1cnnc2ccc3c(no[n+]3[O-])c12,-92.6*
O=C(Nc1ccc([N+](=O)[O-])cc1)N1CCc2ccccc2C1,-106.0*
O=c1/c(=C\c2ccc(F)cc2)sc2n1CCCN=2,-200.6*
O=[N+]([O-])c1ccc(N/N=C/c2cccs2)nc1,-187.1*
Cc1cc(C(=O)CNCc2ccco2)c(C)n1-c1ccc(F)cc1,-105.9*
O=C(c1ccc(F)cc1)c1ccc(N2CCCC2)cc1,-146.8*
OCc1cc(Br)ccc1OCc1nc2ccccc2s1,-70.3*
Cc1ccc(NC(=O)Nc2cccc(C)n2)cc1,-75.8*
Fc1ccc(Oc2nc(-c3ccccn3)nc3ccccc23)cc1,-94.6*
CSc1ccc(C2C(C(=O)c3ccco3)=C(O)C(=O)N2c2nnc(SC)s2)cc1 (centres undefined),-62.0*
O=C(NCc1ccccc1)C1CCN(S(=O)(=O)c2cc([N+](=O)[O-])ccc2Cl)CC1,-66.7*
CCOc1ccc2nc(NC(=O)C34CC5CC(CC(NC(C)=O)(C5)C3)C4)sc2c1,-131.9*
CCN1CCN(Cc2ccc(NC(=O)c3ccc(C)c(NC(=O)c4c[nH]c5cc(C(F)(F)F)ccc5c4=O)c3)cc2C(F)(F)F)CC1,112.6
Cc1ccc(N=Nc2ccc3ccccc3c2O)cc1,61.3
Cc1ccc(NC(=O)c2ccccc2F)nc1,-87.7*
CCOC(=O)c1cn(-c2ccc([N+](=O)[O-])cc2)c2cc(Cl)c([N+](=O)[O-])cc2c1=O,-110.0*
COC(=O)c1ccccc1NC(=O)c1ccc(-c2ccc(Br)cc2)o1,-106.4*
COc1ccc2nc(C)cc(SCC(=O)N/N=C/c3ccc(O)cc3O)c2c1,79.8
CCOc1ccc2nc3cc(NCc4ccc(OC)cc4)ccc3c(N)c2c1,108.6
SMILES,aSyn 5UTR act
CN1CCN(c2ccc(NC(=O)COc3ccccc3)cc2Cl)CC1,-192.1*
COc1ccc(-c2csc(N3N=C(C)C(C)C3=O)n2)cc1 (centres undefined),-87.2*
Cc1ccc(-c2nc3ccccc3[nH]2)s1,-80.3*
O=C(Cn1cnc2ccccc2c1=O)Nc1ccc2c(c1)OCCO2,-110.1*
COc1ccc(-c2nnc3c4ccccc4c(C)nn23)cc1,-206.0*
O=C(CC(Nc1ccc(F)cc1)C(=O)OCC(=O)c1cccs1)c1ccccc1 (centres undefined),-112.7*
N/C(=N\N=C\c1ccc(O)c(O)c1)c1nonc1N,-129.6*
CCN(c1ccccc1)c1ncnc2c1cnn2-c1ccccc1,-150.3*
Cn1nc(-c2ccc(N3CCCCC3)c(NC(=O)c3ccco3)c2)c2ccccc2c1=O,67.2
O=C(COc1ccc(Cl)cc1Cl)Nc1cccnc1,-122.0*
O=C(Nc1nccc(-c2cccs2)n1)c1cccs1,-91.8*
